According to the OligoGym collection:

biological target: FAM194A; experiment: pooled miR-30 sensor sort-seq; sequence = guide strand; settings: shRNA
Further: reference of the scale not given here.

Point of comparison: TTTTCTTTTGCCTTGAGTCTGT, sensor-assay potency score (higher = more potent) 0.354. Against it:
- TACAATGTCATCAATTATCTGT — higher, 0.418
- TTATTGTCTTCATTATATCTTG — lower, -0.455
- TTATATCTTGCTTTATACCAGA — lower, -0.69
- TAGAATATTTGTGTTGTCCCAT — lower, 0.0372
- TTCTCTAAGAGCTCATTCCTGA — lower, -0.231

biological target: FAM203A; experiment: as above; settings: shRNA

Point of comparison: TCTTGCGGATGTCTGCATCAGG, sensor-assay potency score (higher = more potent) -1.13. Against it:
- TGCATCAGGTTCTCGCTGCTTG — higher, -0.383
- AGGTCCAAGCAACCACTCGTGA — lower, -1.79
- TCCAACTGCTCCTGCTCCCTGC — higher, -0.834
- TGCAAGTCGACAGGCAGCCGTT — lower, -1.26
- TAGCCGGGCGTGCACAGCGCGC — lower, -1.89
- TTCAACAAGCATCTTGCGGATG — higher, -0.806
- TGGACCACGCACCTGTCGGGGT — higher, -1.1
- TGATGTCGGTGCTCGAAGCAGC — higher, -0.572
- TTGCAGTGGTTTTCTGTCCAGT — higher, -0.715
- ATGGCTTCAACAAGCATCTTGC — higher, -0.247
